Source: PubChem
IL1B secr inh: qHTS for Inhibitors of Inflammasome Signaling: IL-1-beta AlphaLISA Primary Screen. activity change, % at 57.5 µM. AID 743279, 2014. 360,000 tested, 4.7% active. THP-1 LPS/ATP IL-1B secretion, AlphaLISA, 16 h; hits give low values; in the data active = activity change below about -50%; inconclusive = mostly about -30% to -49%
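THP-1 cells pretreated 1 hr with compounds (up to 57.5 uM final), then stimulated with LPS (250 ng/mL final) plus ATP (1.25 mM final); secreted IL-1B measured by AlphaLISA after 16 hr, decreased signal indicating inhibition.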
HepG2 tox: qHTS for Inhibitors of TGF-b: Cytotox Counterscreen. HepG2 CAGA-GFP viability, ATP luminescence, 18 h. Potency, µM (top dose mostly 46.1 µM), actives largely listed as cytotoxic. 410,000 tested, 0.76% active. AID 588856, 2011
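HepG2 CAGA-GFP cells (1000/well, DMEM with 1% FBS) received compound, then TGF-beta at 500 pg/mL final, and were incubated 18 hours at 37 degrees C. Viability was read by CellTiter-Glo luminescence. Media-only wells were set as complete cell-killing and DMSO as no toxicity.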
TDP1 inh: qHTS Assay for Inhibitors of Tyrosyl-DNA Phosphodiesterase (TDP1); Tyrosyl-DNA phosphodiesterase 1 (Homo sapiens), Q9NUW8; recombinant TDP1, AlphaScreen DNA substrate cleavage; Potency, µM (highest dose often 130 µM), usual class: inhibitors; 350,000 tested, 0.28% active; AID 485290, 2010; note: nearly all actives have a fitted effect of over 40% in size
Target sequence (Q9NUW8 whole entry, looked up): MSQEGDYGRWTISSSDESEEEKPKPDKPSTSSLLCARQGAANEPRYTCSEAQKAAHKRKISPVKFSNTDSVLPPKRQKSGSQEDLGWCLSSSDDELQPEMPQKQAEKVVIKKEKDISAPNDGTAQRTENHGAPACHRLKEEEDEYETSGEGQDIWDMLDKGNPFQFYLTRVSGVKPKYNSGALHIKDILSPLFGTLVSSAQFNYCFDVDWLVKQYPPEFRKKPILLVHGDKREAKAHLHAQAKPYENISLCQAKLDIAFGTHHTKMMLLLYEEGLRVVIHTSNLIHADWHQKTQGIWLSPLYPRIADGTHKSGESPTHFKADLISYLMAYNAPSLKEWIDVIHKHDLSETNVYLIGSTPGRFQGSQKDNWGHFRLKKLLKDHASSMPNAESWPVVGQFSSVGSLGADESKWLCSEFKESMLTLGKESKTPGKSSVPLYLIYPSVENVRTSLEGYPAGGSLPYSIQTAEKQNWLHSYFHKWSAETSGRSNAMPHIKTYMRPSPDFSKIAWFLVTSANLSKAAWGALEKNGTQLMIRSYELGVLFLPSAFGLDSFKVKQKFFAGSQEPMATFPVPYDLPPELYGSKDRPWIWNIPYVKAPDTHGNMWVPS
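Tdp1 1 nM final; 15 min RT w/ cpd; substrate 15 nM, 5 min; beads 10 ug/ml, 10 min; AlphaScreen read. Neg ctrl: no enzyme.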
TDP1 cell CPT: qHTS for Inhibitors of human tyrosyl-DNA phosphodiesterase 1 (TDP1): qHTS in cells in presence of CPT; chicken DT40 Tdp1-/-;hTDP1 cells + 20 nM CPT, ATP luminescence, 48 h; Potency, µM (doses to about 46.2 µM), hits mostly inhibitors; 420,000 tested, 12% active; AID 686979, 2013; note: nearly all actives have a fitted effect of over 55% in size
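Cell growth measured by CellTiter-Glo luminescence after a minimum 48 h, 37 C compound exposure with 20 nM CPT in Tdp1-knockout DT40 cells stably expressing hTDP1, seeded 400/well; qHTS titration format.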
TGFb inhibitor: qHTS for Inhibitors of TGF-b. 410,000 tested, 1.2% active. Potency, µM (series often up to 46.1 µM), most hits filed as inhibitors. HepG2 CAGA-GFP TGF-b/SMAD3 reporter, GFP fluorescence, 18 h; TGF-beta stimulated, 500 pg/mL final; note: nearly all actives have a fitted effect of over 65% in size
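HEPG2 CAGA-GFP cells (1000/well, DMEM with 1% FBS) were pre-incubated 2 h at 37 degrees C, given compound by pin tool, then stimulated with TGF-beta at 500 pg/mL final for 18 h before per-cell GFP fluorescence imaging.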
TDP1 cell noCPT: qHTS for Inhibitors of human tyrosyl-DNA phosphodiesterase 1 (TDP1): qHTS in cells in absence of CPT. DT40 Tdp1-/- hTDP1 cells, no CPT, ATP luminescence, 48 h. AID 686978, 2013. Potency, µM (series often up to 46.2 µM), actives largely listed as inhibitors. 420,000 tested, 15% active; note: nearly all actives have a fitted effect of over 55% in size
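Growth of hTDP1-complemented DT40 Tdp1-knockout cells is measured by ATP luminescence after at least 48 hr compound exposure at 37 °C, with DMSO substituting for the 20 nM CPT used in the parallel screen.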
Numbers stand for hits; 0 = inactive; ? = inconclusive; - = no result shown; [ ] = dose if it differs, or a comment. Rows were chosen to be rich in hits. Some 19% of all compounds tested hit in one or more screens of this group. Unless noted, calls come from the whole dose curve; as a rule, active = well fitted curve in the direction sought with a large enough effect; inconclusive = small, poorly fitted or top-dose-only effect, or another doubt; inactive = no such curve, though single readings can be large; an effect the other way counts as inactive or inconclusive.

SMILES	IL1B secr inh	HepG2 tox	TDP1 inh	TDP1 cell CPT	TGFb inhibitor	TDP1 cell noCPT
FC(F)(F)c1nc2ccccc2nc1N/N=C\c1ccccc1	0	0	0	21µM	?	18µM
O=C(COc1ccc(Cl)cc1)NCc1nnc(SCC(=O)Nc2ccc(F)cc2F)o1	0	0	0	13µM	0	0
Cc1ccc(OCC(=O)NNC(=O)C(C)Sc2ncnc3sc(C)c(C)c23)cc1 (centres undefined)	0	0	0	0	0	0
COc1ccc(-c2csc(NC(=O)c3cc(=O)c4ccccc4o3)n2)cc1OC	0	0	0	?	0	5.8µM
CCNC(=O)CC1SC(=Nc2ccc(Cl)cc2)N(CC)C1=O (centres undefined)	0	13µM	0	?	?	21µM
Cc1ccccc1C(=O)Nc1ccc2nc(N3CCCCC3)cc(C)c2c1	-	0	0	?	0	21µM
O=C(Nc1ccc2c(c1)OCO2)c1cc(C2CCCCN2S(=O)(=O)c2cccs2)on1 (centres undefined)	0	0	-	?	0	23µM
C/C(=N\NC(=O)c1c[nH]c2ccccc12)c1ccc(C)o1	0	0	0	?	0	0
CC(C)(C)C(=O)NC(=S)NNC(=O)c1ccc(Cl)cc1Cl	0	0	0	?	?	5.8µM
COc1cccc(N2CCN(C(=O)Cn3cnc4onc(-c5ccc(F)cc5)c4c3=O)CC2)c1	-	0	0	23.1µM	?	20.6µM
COc1ccc(S(=O)(=O)NCC(c2ccco2)N2CCOCC2)cc1C (centres undefined)	-	0	0	0	0	0
CC(C)c1ccc(NC(=O)C(c2ccccc2)N(Cc2ccco2)C(=O)CC2NC(=O)NC2=O)cc1 (centres undefined)	-56.3	0	0	0	?	0
Cc1ccccc1OCC(=O)N/N=C/c1ccncc1	0	0	0	0	0	0
COc1ccccc1CNC(=O)CCC1N=C2c3ccccc3N=C(SCc3ccc(C)cc3C)N2C1=O (centres undefined)	-	0	0	16µM	?	?
Cc1ccc(NC(=O)CCc2nnc3ccc(N4CCC(C)CC4)nn23)nc1	-53.5	0	0	0	0	0
O=C(CC1SC(=Nc2ccccc2)N(Cc2ccccn2)C1=O)Nc1ccc(Br)cc1 (centres undefined)	?	0	0	16µM	?	10µM
O=C(CN1C(=O)COc2ccc(S(=O)(=O)N3CCOCC3)cc21)N1CCN(c2ccc(F)cc2)CC1	-	0	0	-	0	-
Cc1ccc(CN2CCN(C3CCNCC3)C(=O)C2=O)cc1	-	0	0	0	0	0
CC1(C)Cc2c(C#N)c(NCCO)nc(-c3ccco3)c2CO1	-	0	0	0	?	?
COc1cccc(C2CC(c3ccccc3Cl)n3ncnc3N2)c1 (centres undefined)	0	0	0	0	0	?
O=C(CC(=O)N/N=C/c1ccc(F)cc1)N/N=C/c1ccc(F)cc1	0	0	0	0	0	?
COc1ccc(C=C2SC(=S)N(CCCN3CCOCC3)C2=O)c(OC)c1	0	0	-	?	?	16µM
Cc1occc(=O)c1OC(=O)Nc1ccc(Cl)c(Cl)c1	-78	0	0	2.9µM	10µM	4.6µM
Cc1cc(C)c2c(CC(=O)Nc3ccc(S(=O)(=O)Nc4nc(C)cc(C)n4)cc3)coc2c1	-	0	0	?	0	?
O=[N+]([O-])c1ccc(N2CCOCC2)nc1	0	0	0	0	0	0
SMILES	IL1B secr inh	HepG2 tox	TDP1 inh	TDP1 cell CPT	TGFb inhibitor	TDP1 cell noCPT
Cc1cccc(OCC(=O)Nc2ccc(S(=O)(=O)N3CCCC3)cc2)c1	0	0	0	?	0	?
COC(=O)[C@@H]1CCCN1C(=O)c1c(OC)cc(=O)n2c1CCN(Cc1ccc3c(c1)OCCO3)CC2	-	-	-	0	-	0
CCOc1ccc(S(=O)(=O)NCC(c2ccco2)S(=O)(=O)c2cccs2)cc1 (centres undefined)	-	0	0	?	0	?
O=C(Cn1cnc2c(nc3n2CCCCC3)c1=O)Nc1ccc(F)cc1	-	0	0	0	0	0
O=[N+]([O-])c1cccc(-c2ccc(SCc3ccccn3)nn2)c1	?	0	0	?	0	25.9µM
Cc1ccc(OCC(O)Cn2c3ccccc3c3ccccc32)cc1 (centres undefined)	-84.2	0	0	?	?	12.6µM
COc1ccccc1OCCn1c(C(C)Oc2ccccc2)nc2ccccc21 (centres undefined)	-	0	0	25.9µM	11.2µM	?
COc1ccccc1CC(=O)Nc1ccc(Cl)cc1C(=O)O	0	0	0	0	0	0
COc1ccc(CCNC(=O)c2cc(=O)c3cc(C)c(C)cc3o2)cc1OC	-	0	0	0	?	7.3µM
COc1ccc(N(C)S(=O)(=O)c2cccc(C(=O)OCC(=O)N3CC(C)CC(C)C3)c2)cc1 (centres undefined)	0	0	0	?	0	21µM
CCCCCCNc1ncnc2c1sc1nc(N3CCOCC3)c3c(c12)CCCC3	-	0	0	?	0	?
COc1ccc(CNC(=O)C[C@H]2C(=O)N(C3CCCCC3)C[C@@H]2Cc2ccccc2)cc1	0	0	-	?	0	0
CCOc1ccc(-n2c(SCC(=O)N3CCCc4ccccc43)nc3c([nH]c4ccccc43)c2=O)cc1	-	0	0	0	0	0
CN(C)c1ccc(/C=C2\C=Cc3ccccc32)cc1Cl	-	0	-	?	0	?
O=C(NC(=O)c1ccccc1O)c1ccc2c(c1)CCO2	0	0	-	0	0	21µM
COC(=O)c1ccccc1N/C=C1\CCc2c(c(C)nn2-c2ccccn2)C1=O	0	0	0	16µM	0	?
Cc1[nH]c2ccccc2c1C1(O)C(=O)N(Cc2ccccc2)c2ccc(Cl)cc21 (centres undefined)	-	15.8µM	0	6.51µM	?	5.17µM
C/C(=N\OCC(=O)N/N=C/c1ccccc1)c1cccs1	0	0	0	0	0	0
Cc1csc(NC(=O)c2cc(C)on2)n1	0	0	0	0	0	0
COc1ccc(C(=O)NCC2(c3ccccc3)CCCC2)c(OC)c1	0	0	-	9.2µM	0	6.5µM
COc1ccc(C(C(=O)NCC2CCCO2)N(C(=O)c2snc(C(N)=O)c2N)c2ccccc2)cc1OC (centres undefined)	0	0	0	0	0	0
O=C(CCc1ccccc1)NCCc1csc(-c2cccc(F)c2)n1	-	0	0	?	0	18.4µM
Clc1nc(Nc2ccccc2)nc(Nc2ccccc2)n1	-100	0	0	0	0	0
